# HTT ATP protect – Huntington cell model cytoprotection by ATP luminescence; PC12 HTT-Q103 induced, cytoprotection, ATP luminescence, 40 h; actives 0.14% (n = 230,000); Potency, µM (doses to about 56.4 µM), for inactives: cytoprotection (ATP increase), actives largely listed as activators; note: % of control where 0% means no effect; nearly all actives have a fitted effect of over 45% in size
#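 Compounds added alongside 100 nM tebufenozide, which induces toxic Q103 huntingtin exon 1-GFP in stable PC12 cells; surviving cells quantified by luminescent ATP measurement. Medium: phenol red-free DMEM, 5% equine and 5% calf serum.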
# LMNA splice mod – changes lamin A minigene splicing in HeLa cells. HeLa LMNA splicing GFP/RFP minigene ratio, 48 h. Potency, µM (series often up to 46.1 µM), for inactives: at the highest dose ratio change, negative = inhibition, usual class: inhibitors. actives 0.01% (n = 200,000); active = well fitted inhibition curve with a large enough effect in the signal ratio, with a control signal flat, not every such curve was filed as active; inconclusive = small, poorly fitted or top-dose-only effect, or effect the other way, or a change in a side signal; the % refers to the signal ratio; note: % is set by controls: 0 for no effect and ±100 for the full control effect
#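 S3 HeLa cells stably expressing lamin A-EGFP splicing minigene plus DsRed2, 600 cells/well, 48 h compound exposure at 37C. Laser-scanning cytometry; analysed as GFP (500-530 nm)/RFP (575-640 nm) total intensity ratio; 0.5% DMSO vehicle.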
# Luc counter – Kinase-Glo luciferase inhibition (counter-screen); Q27757; Kinase-Glo luciferase, ATP luminescence, 8 min; Potency, µM (doses to about 38.3 µM), inactives show at the top dose activity change, negative = inhibition, usual class: inhibitors; actives 0.28% (n = 200,000); AID 1379; note: % is set by controls: 0 for no effect and ±100 for the full control effect; nearly all actives have a fitted effect of over 60% in size
#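 Substrate mix (final 50 mM imidazole pH 7.2, 50 mM KCl, 7 mM MgCl2, 10 uM ATP, 0.01% Tween 20, 0.05% BSA) plus pin-tool compound, then Kinase-Glo detection mix; 8 min ambient, luminescence read.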
# ALDH1A1 block – inhibitors of human aldehyde dehydrogenase 1A1 | Potency, µM (top dose mostly 75.3 µM), for inactives: at the highest dose activity, negative = inhibition, actives largely listed as inhibitors | Purified ALDH1A1, NADH fluorescence, propionaldehyde substrate | AID 1030 | actives 7.3% (n = 220,000); active = well fitted inhibition curve with a large enough effect, not every such curve was filed as active; inconclusive = small, poorly fitted or top-dose-only effect, or another doubt; inactive = no such curve, though single readings can be large or run the other way;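 note: plate controls were no enzyme wells and a reference inhibitor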
# Target sequence (P00352 whole entry, looked up): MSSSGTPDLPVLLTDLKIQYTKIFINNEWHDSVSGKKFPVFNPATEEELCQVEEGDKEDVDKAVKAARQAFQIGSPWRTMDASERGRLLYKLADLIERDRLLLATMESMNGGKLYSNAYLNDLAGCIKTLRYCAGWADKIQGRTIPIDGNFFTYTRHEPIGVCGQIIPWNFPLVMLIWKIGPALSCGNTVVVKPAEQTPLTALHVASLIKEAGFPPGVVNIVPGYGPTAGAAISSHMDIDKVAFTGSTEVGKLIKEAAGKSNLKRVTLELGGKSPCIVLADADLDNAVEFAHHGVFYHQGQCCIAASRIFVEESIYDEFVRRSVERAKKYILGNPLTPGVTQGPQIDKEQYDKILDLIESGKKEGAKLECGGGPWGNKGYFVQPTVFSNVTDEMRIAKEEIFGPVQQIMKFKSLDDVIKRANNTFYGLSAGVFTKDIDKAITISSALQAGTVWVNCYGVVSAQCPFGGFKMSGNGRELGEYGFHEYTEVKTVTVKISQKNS
# HPGD inh – blocks human HPGD enzyme activity. P15428. purified HPGD, NADH fluorescence kinetic, PGE2 substrate. Potency, µM, for inactives: at the top dose activity change, negative = inhibition, hits mostly inhibitors. actives 4.3% (n = 150,000). AID 894; active = well fitted inhibition curve with a large enough effect, not every such curve was filed as active; inconclusive = small, poorly fitted or top-dose-only effect, or another doubt; inactive = no such curve, though single readings can be large or run the other way; note: % is set by controls: 0 for no effect and ±100 for the full control effect
# Target sequence (P15428 whole entry, looked up): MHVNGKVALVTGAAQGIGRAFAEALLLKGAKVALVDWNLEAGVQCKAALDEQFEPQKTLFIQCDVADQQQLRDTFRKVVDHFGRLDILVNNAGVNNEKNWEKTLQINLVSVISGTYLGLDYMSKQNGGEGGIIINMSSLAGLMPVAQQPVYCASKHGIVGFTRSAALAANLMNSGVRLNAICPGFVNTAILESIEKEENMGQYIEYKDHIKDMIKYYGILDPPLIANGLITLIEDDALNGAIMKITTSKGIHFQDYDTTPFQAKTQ
#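 NADH formation kinetics: reaction with 30 uM PGE2 and 1 mM NAD+ (final), 20 nM enzyme, Tris-HCl pH 8 with Tween 20, after 15 min compound preincubation at room temperature. Fluorescence change, last versus first of five reads.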
# HTT aggregate – inhibitors of mutant huntingtin aggregate formation in PC12 cells; PC12 HttQ103-GFP aggregates, Acumen cytometry, 40 h; Potency, µM (titrated, usually from 46.1 µM), inactives show at the highest dose activity change, negative = inhibition, usual class: inhibitors; actives 1.1% (n = 220,000); note: % is set by controls: 0 for no effect and ±100 for the full control effect; nearly all actives have a fitted effect of over 60% in size
#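 Read-out: GFP aggregate count by laser scanning cytometer (488 nm excitation, 500-530 nm emission, 1–25 µm objects >6 SD above background). Cells: PC12, inducible HTTex1-Q103-GFP, 100 nM tebufenozide; compounds titrated.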
# Active calls of the source: *; ? = inconclusive; nt = no result given; [ ] = another dose, or the depositor's remark. In the library only some 9% were active in any assay of this set; here they are far more common. Unless noted, calls come from the whole dose curve; as a rule, active = well fitted curve in the direction sought with a large enough effect; inconclusive = small, poorly fitted or top-dose-only effect, or another doubt; inactive = no such curve, though single readings can be large; an effect the other way counts as inactive or inconclusive. Potency is the fitted concentration of half-maximal effect.
SMILES,HTT ATP protect,LMNA splice mod,Luc counter,ALDH1A1 block,HPGD inh,HTT aggregate
Cc1ccc2c(c1)N(CC(=O)OCC(=O)NCc1ccccc1)C(=O)CO2,-15%[10 µM],-1%[46 µM],0%,5%,nt,-15%[9.22 µM]
Cc1cc(NC(=O)COn2nnc3ccc(Cl)cc32)no1,13%[10 µM],2%,1%,-5%,-11%,1%
COc1ccc(CNC(=O)c2c(C)oc3c2C(=O)c2ccccc2C3=O)cc1,nt,?,-3%,?,-6%,?
CC(C)CC(=O)NC(=S)N1CCN(c2ccc([N+](=O)[O-])cc2Cl)CC1,2%[10 µM],?,6%,?,-9%,-3%
O=C(O)c1ccc(N/N=C/c2cn(Cc3ccc(F)cc3)c3ccccc23)cc1,-15%[10 µM],nt,nt,nt,nt,0%[9.22 µM]
O=C(c1ccc2c(c1)OCO2)C1CCCN(C(=O)c2cnn(Cc3ccccc3)c2)C1 (configuration not stated),-17%[10 µM],?,0%,25µM*,nt,5%[9.22 µM]
CCc1ccc(N2CSC3=C(C#N)C(c4cccs4)CC(=O)N3C2)cc1 (configuration not stated),-25%,0%,3%,8.9µM*,13µM*,0%
Cc1cccc(NCC(O)Cn2cnc3c2c(=O)n(C)c(=O)n3C)c1 (configuration not stated),5%,-19%,0%,-2%,-8%,-24%
COc1ccc(OC)c(Nc2ccc(C(=O)O)cc2[N+](=O)[O-])c1,17%[10 µM],-8%,1%,6%,16µM*,-21%
COc1ccc(Cl)cc1NC(=O)/C=C\C(=O)O,10%,3%,-2%,0%,-3%,-5%
CCOC(=O)N1CCN(c2c(-c3ccccc3)c3cc(Cl)ccc3[nH]c2=O)CC1,12%[0.074 µM],20%,-8%,92%,?,-3%
CCCCNC(=O)CSc1nc2ccccc2n1S(=O)(=O)c1ccc(Br)cc1,nt,6%,3%,10%,2.5µM*,?
O=C(CSc1nnc2c3ccccc3c3ccccc3c2n1)Nc1ccccc1F,-9%,5%,-6%,8.9µM*,-16%,21%
N#CN(Cc1ccccc1)Cc1ccccc1,3%[10 µM],nt,nt,40µM*,nt,-4%[9.22 µM]
Cc1cc(C)nc(NN2C(=O)/C(=C/c3ccccc3)SC2=S)n1,8%,1%,-3%,?,35µM*,-15%
O=S(=O)(c1cc(C(F)(F)F)ccc1Cl)N1CCN(c2ccccn2)CC1,-4%[10 µM],nt,nt,nt,nt,11%[9.22 µM]
COc1ccc(Br)cc1CN(C)CC(=O)Nc1c(Cl)cccc1Cl,-2%[10 µM],?,0%,14%,16µM*,-21%
Cc1ccccc1-n1c(-c2csc3ccccc23)n[nH]c1=S,nt,2%,-2%,22µM*,16µM*,14%
O=C(Nc1nc2c(s1)CCCC2)c1cccs1,-92%[10 µM],-17%,?,-5%,-25%,-21%
Cc1cc(N)n(-c2ccccc2)n1,-30%,10%,-5%,3%,2%,-1%
CCOC(=O)C1=C(c2ccccc2)NC(=S)NC1c1ccc(C)c([N+](=O)[O-])c1 (configuration not stated),12%[10 µM],-26%,-4%,0.25µM*,-18%,16%
COc1ccc2nc(NC(=O)CSC3=NCCS3)sc2c1,-30%[10 µM],?,-3%,-7%,-12%,-14%
O=C(CSc1nc2cc(Cl)ccc2o1)c1cccs1,-8%[10 µM],0%,-5%,-2%,14µM*,-1%
O=C(NN1C(=O)/C(=C\c2ccc(O)c([N+](=O)[O-])c2)SC1=S)c1ccccc1Cl,0%[10 µM],nt,nt,14µM*,nt,11%[9.22 µM]
CCC(C)(C)NC(=O)Cn1c(=O)ccc2cc(S(=O)(=O)N3CCC(C)CC3)ccc21,nt,-14%[46 µM],nt,nt,nt,nt
SMILES,HTT ATP protect,LMNA splice mod,Luc counter,ALDH1A1 block,HPGD inh,HTT aggregate
Cc1ccc(NS(=O)(=O)c2ccc3c(c2)CCC(=O)N3)cc1C,?,nt,nt,?,nt,-24%
Cc1nc(C)c(C(=O)Nc2ncc([N+](=O)[O-])s2)o1,-42%,?,?,22µM*,nt,-9%
CCN(C(=O)c1c(N)cnn1C)c1ccccc1,-11%,nt,-1%,3%,nt,-5%
COC(=O)c1ccccc1NC(=S)NC(=O)c1ccc2ccccc2c1,19%[10 µM],-4%,0%,?,-14%,12%
O=C1c2oc3ccccc3c(=O)c2C(c2cccc(F)c2)N1CCCO (configuration not stated),9%,-2%,-6%,14µM*,1%,?
CCOC(=O)c1[nH]c2ccc(Br)cc2c1NC(=O)CCN1CCC(C)CC1,-8%,-6%,0%,11µM*,-15%,0%
CCOC(=O)CNS(=O)(=O)c1cc(-c2nn(C)c(=O)c3ccccc23)ccc1C,14%,-10%,-3%,?,16µM*,-15%
CCn1c(=O)c([N+](=O)[O-])c(NCC(O)c2ccccc2)c2ccccc21 (configuration not stated),nt,?,2%,?,16µM*,-15%
CCOC(=O)/C(C(=O)Nc1ccccc1Br)=C1/NC(C)(C)Cc2ccccc21,-9%[10 µM],-1%,-1%,28µM*,-13%,13%
Cc1ccc(/C=C2\SC(=S)N(C3CCS(=O)(=O)C3)C2=O)cc1 (configuration not stated),30%,nt,0%,-17%,nt,?
CCOC(=O)N1CCN(C(=O)c2nn(-c3cc(OC)cc(OC)c3)c(=O)c3ccccc23)CC1,18%[10 µM],-6%,2%,7%,-5%,10%
Cc1ccc(C(=O)Nc2cc([N+](=O)[O-])ccc2C)cc1,?,nt,1%,13%,nt,?
COc1ccc(-c2n[nH]c(=S)n2/N=C/C=C\c2ccccc2OC)cc1,-31%[10 µM],?,0%,?,0.89µM*,21%
C=CCc1ccccc1OCC(O)CN1CCN(C(=O)OCC)CC1 (configuration not stated),-8%,?,-1%,20µM*,-16%,24%
N#C[C@@H]1[C@@H]2C(=O)N(c3ccc4c(c3)OCCO4)C(=O)[C@@H]2C2c3ccccc3C=CN21 (some centres not stated),29%[10 µM],-5%,0%,?,?,-5%
CCNC(=O)c1ccccc1-c1nc(-c2ccccc2OC)no1,8%[10 µM],nt,nt,nt,nt,-2%[9.22 µM]
Cc1c(Cl)cnc(NC(=O)CSc2nnc(C)n2Cc2ccccc2)c1Cl,16%,-7%,-5%,2%,1%,-7%

# Source: PubChem (National Center for Advancing Translational Sciences (NCATS))
